Test results taken from publication PMC7862700, “An all-to-all approach to the identification of sequence-specific readers for epigenetic DNA modifications on cytosine”.

Experiments:
Assay in all cases: DAPPL (digital affinity profiling via proximity ligation, sequencing); 10 mM Tris-HCl pH 7.5, 50 mM NaCl, 1 mM DTT, 4% glycerol, room temperature, 30 min; GST-TFs on glutathione beads, 16-mer random dsDNA library, 0.1% formaldehyde crosslink after washing; high values mean tight binding
FEV = molecular target: T1, FEV (Homo sapiens, UniProt Q99581 1-238); settings: protein: recombinant; tags: N-terminal GST; dsDNA, one strand shown
T1 sequence: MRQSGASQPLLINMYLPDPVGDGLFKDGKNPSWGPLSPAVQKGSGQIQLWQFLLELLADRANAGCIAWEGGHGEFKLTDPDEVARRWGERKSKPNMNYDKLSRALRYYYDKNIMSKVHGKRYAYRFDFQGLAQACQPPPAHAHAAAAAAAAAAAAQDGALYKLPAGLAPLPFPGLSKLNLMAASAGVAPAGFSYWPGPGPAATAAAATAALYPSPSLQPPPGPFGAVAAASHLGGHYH
Method in brief: (§1)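 Human transcription factors were made in yeast as GST fusions, captured on glutathione beads and barcoded with DNA. With a tag-only sample included, the pool was incubated with 200 nmole of a random double-stranded 16-mer DNA library in Tris/NaCl/DTT/glycerol buffer at room temperature for 30 min, then crosslinked with 0.1% formaldehyde after washing, ligated by proximity, amplified and sequenced. For binding signal, each hexamer's read frequency for a factor is divided by its frequency for the tag-only sample.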

ETV5 = ETV5 (Homo sapiens, UniProt P41161 1-510); settings: protein: recombinant; tags: N-terminal GST; dsDNA, one strand shown
Method in brief: as §1

HSF1 = HSF1 (Homo sapiens, UniProt Q00613 1-529); settings: protein: recombinant; tags: N-terminal GST; chain copies: 3; dsDNA, one strand shown
Method in brief: as §1

SPIC = molecular target: T2, SPIC (Homo sapiens, UniProt Q8N5J4 1-248); settings: protein: recombinant; tags: N-terminal GST; dsDNA, one strand shown
T2 sequence: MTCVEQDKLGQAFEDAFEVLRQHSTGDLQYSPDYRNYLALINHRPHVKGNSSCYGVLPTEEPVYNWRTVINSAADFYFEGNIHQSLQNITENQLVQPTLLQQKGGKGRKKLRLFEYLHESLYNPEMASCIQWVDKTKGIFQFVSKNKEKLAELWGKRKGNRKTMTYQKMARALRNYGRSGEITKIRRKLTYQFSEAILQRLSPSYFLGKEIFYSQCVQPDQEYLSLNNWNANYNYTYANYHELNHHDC
Method in brief: as §1

ELF4 = ELF4 (Homo sapiens, UniProt Q99607 1-663); settings: protein: recombinant; tags: N-terminal GST; dsDNA, one strand shown
Method in brief: as §1

ELK4 = molecular target: T3, ELK4 (Homo sapiens, UniProt P28324-2 1-405); settings: protein: recombinant; tags: N-terminal GST; dsDNA, one strand shown
T3 sequence: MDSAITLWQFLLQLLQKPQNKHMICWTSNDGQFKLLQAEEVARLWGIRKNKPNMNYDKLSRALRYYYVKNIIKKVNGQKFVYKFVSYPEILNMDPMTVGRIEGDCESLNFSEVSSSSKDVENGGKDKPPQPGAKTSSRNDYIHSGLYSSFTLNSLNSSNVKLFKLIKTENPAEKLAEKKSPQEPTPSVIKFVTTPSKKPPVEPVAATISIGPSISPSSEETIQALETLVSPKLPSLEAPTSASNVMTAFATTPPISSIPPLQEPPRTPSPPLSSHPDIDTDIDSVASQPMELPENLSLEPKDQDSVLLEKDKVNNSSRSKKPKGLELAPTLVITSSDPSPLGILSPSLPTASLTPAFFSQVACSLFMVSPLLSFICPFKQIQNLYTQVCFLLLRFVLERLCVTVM
Method in brief: as §1

ETV2 = molecular target: T4, ETV2 (Homo sapiens, UniProt O00321 1-342); settings: protein: recombinant; tags: N-terminal GST; dsDNA, one strand shown
T4 sequence: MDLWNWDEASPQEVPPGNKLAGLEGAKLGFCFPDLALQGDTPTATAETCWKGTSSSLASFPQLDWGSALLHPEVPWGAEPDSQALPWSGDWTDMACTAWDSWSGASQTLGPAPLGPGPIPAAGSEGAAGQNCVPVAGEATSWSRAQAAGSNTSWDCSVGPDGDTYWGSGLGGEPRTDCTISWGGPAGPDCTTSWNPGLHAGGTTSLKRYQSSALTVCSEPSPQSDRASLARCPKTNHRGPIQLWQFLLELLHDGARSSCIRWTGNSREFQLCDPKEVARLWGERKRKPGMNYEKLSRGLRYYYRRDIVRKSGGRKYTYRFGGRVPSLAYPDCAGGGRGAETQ
Method in brief: as §1

ELF3 = molecular target: T5, ELF3 (Homo sapiens, UniProt P78545 1-371); settings: protein: recombinant; tags: N-terminal GST; dsDNA, one strand shown
T5 sequence: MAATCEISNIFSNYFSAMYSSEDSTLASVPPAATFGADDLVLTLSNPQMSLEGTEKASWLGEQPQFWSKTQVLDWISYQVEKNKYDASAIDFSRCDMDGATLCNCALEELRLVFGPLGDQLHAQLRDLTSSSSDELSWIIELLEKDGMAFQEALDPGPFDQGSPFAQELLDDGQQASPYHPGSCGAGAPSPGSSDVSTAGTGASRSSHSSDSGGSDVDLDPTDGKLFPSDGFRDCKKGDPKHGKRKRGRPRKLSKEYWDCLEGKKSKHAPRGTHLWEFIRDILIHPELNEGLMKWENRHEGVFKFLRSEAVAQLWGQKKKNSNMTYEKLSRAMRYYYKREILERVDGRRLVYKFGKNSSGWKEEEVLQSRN
Method in brief: as §1

CRX = CRX (Homo sapiens, UniProt O43186 1-299); settings: protein: recombinant; tags: N-terminal GST; dsDNA, one strand shown
Method in brief: as §1

ETV1 = ETV1 (Homo sapiens, UniProt P50549 1-477); settings: protein: recombinant; tags: N-terminal GST; dsDNA, one strand shown
Method in brief: as §1

HSF1, sequence (Q00613 whole entry): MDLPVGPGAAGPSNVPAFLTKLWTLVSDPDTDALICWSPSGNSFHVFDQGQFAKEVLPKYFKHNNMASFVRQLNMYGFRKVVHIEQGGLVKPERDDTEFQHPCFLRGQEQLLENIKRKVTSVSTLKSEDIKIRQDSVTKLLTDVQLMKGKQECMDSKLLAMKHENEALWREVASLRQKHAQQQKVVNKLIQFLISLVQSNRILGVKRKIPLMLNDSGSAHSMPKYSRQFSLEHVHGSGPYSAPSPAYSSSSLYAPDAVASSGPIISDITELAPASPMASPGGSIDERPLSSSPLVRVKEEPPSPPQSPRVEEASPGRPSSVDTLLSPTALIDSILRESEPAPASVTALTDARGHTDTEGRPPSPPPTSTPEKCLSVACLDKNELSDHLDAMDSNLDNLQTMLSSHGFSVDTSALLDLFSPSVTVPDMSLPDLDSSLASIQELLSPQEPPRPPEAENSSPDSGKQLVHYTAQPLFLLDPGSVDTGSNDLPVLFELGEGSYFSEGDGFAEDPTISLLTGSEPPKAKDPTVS
ELF4, sequence (Q99607 whole entry): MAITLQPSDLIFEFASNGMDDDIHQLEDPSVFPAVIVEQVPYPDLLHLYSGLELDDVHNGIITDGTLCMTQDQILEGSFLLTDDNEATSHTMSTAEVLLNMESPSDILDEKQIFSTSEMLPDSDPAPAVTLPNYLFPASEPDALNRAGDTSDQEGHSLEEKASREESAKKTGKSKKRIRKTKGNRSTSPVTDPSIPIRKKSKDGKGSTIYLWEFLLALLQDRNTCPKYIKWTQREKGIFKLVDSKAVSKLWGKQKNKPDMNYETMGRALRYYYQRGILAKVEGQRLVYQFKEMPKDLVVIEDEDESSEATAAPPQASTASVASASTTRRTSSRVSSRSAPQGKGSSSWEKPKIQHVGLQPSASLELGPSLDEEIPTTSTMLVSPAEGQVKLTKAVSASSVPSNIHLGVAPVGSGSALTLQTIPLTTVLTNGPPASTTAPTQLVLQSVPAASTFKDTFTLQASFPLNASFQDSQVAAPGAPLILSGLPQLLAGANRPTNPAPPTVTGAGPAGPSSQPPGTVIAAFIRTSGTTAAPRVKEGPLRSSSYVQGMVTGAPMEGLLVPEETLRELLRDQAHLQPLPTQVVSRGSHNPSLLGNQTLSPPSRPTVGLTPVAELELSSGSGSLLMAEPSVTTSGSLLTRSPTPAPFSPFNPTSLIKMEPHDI
ETV1, sequence (P50549 whole entry): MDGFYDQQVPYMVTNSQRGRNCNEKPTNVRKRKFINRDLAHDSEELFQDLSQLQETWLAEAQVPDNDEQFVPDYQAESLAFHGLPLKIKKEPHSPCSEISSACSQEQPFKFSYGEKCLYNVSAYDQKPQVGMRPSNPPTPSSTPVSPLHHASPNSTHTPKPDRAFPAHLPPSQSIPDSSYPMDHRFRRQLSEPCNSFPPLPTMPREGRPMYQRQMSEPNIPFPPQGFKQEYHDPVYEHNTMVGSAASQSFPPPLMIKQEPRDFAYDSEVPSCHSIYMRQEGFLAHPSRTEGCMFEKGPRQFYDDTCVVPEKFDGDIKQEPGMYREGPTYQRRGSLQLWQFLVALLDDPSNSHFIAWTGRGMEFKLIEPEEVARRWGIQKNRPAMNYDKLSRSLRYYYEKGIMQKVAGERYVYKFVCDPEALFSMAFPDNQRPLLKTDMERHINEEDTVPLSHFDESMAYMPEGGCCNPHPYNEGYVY
ETV5, sequence (P41161 whole entry): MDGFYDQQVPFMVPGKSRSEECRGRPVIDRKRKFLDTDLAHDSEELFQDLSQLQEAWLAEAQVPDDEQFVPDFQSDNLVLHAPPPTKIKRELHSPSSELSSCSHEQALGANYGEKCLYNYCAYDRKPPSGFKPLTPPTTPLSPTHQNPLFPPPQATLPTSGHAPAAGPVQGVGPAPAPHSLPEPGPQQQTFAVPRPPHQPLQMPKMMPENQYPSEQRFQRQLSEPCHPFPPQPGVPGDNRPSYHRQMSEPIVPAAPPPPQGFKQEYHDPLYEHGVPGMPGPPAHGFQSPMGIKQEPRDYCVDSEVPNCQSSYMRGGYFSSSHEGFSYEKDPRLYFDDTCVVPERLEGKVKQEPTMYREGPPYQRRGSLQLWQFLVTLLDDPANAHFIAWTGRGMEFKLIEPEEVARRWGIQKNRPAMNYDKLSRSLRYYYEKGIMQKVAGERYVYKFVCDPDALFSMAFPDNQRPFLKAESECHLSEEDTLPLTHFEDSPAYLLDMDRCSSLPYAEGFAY
CRX, sequence (O43186 whole entry): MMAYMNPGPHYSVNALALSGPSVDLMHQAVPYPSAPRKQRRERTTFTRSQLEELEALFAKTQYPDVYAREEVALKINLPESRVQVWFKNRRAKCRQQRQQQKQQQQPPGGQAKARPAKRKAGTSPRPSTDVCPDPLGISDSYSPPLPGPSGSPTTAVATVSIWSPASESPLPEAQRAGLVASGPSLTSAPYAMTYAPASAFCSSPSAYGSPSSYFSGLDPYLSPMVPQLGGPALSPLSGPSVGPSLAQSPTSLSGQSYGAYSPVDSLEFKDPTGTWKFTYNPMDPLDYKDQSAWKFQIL

With TCCCAT the binding signal (FEV) was 1.32 fold enrichment (6-mer frequency, TF over GST control), the binding signal (ETV5) was 1.34 fold enrichment (6-mer frequency, TF over GST control) and the binding signal (HSF1) was 1.21 fold enrichment (6-mer frequency, TF over GST control). The binding signal (SPIC) was 1.45 fold enrichment (6-mer frequency, TF over GST control), the binding signal (ELF4) was 1.29 fold enrichment (6-mer frequency, TF over GST control) and the binding signal (ELK4) was 1.27 fold enrichment (6-mer frequency, TF over GST control). The binding signal (ETV2) was 1.41 fold enrichment (6-mer frequency, TF over GST control), the binding signal (ELF3) was 1.44 fold enrichment (6-mer frequency, TF over GST control) and the binding signal (CRX) was 1.43 fold enrichment (6-mer frequency, TF over GST control). For the same sequence, the binding signal (ETV1) was 1.37 fold enrichment (6-mer frequency, TF over GST control).
